# Measurements as given in PubChem BioAssay (EPA / NIEHS).
# Results filed as inconclusive are left out. Active and inactive are the calls of the source. Rule for the calls, unless noted: active = hit-call score of the fitted dose curve at least 0.9, where 1 is the maximum; inactive = score below 0.9.
# Tests used:
# [1] = read-out: Vascular cell adhesion molecule 1 (VCAM1), VCAM1 (gene 7412); experiment: BSK_LPS_VCAM1: BioMAP Diversity Plus: LPS Assay for Vascular cell adhesion molecule 1 (VCAM1) Biomarker Activity (AID 2283086); conditions: primary human HUVEC with PBMC; actives raise or lower the signal
# In short: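 Primary human vascular co-culture (umbilical vein endothelium plus PBMC) stimulated with LPS received chemical; 24 h later VCAM-1 was read by ELISA. Overt cytotoxicity was assessed by sulforhodamine B staining of parallel cultures at the same time point.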
# CD38, CD38 (gene 952) = experiment: BSK_SAg_CD38: BioMAP Diversity Plus: SAg Assay for CD38 Biomarker Activity (AID 2283087); conditions: primary human HUVEC with PBMC; actives raise or lower the signal
# In short: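 Fluorescence ELISA of cell-surface CD38 served as the read-out, with either increase or decrease fitted against DMSO controls. Cells were a human umbilical vein endothelium plus PBMC co-culture under SEB/TSST-1 stimulation, measured 24 h after dosing.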
# CD40, CD40 (gene 958) = experiment: BSK_SAg_CD40: BioMAP Diversity Plus: SAg Assay for CD40 Biomarker Activity (AID 2283088); conditions: primary human HUVEC with PBMC; actives raise or lower the signal
# In short: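 HUVEC plus PBMC co-culture, superantigen-activated, with CD40 read by ELISA 24 h after dosing. Curves fitted in both directions against DMSO. Overt cytotoxicity checked by parallel SRB total-protein staining.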
# CD69, CD69 (gene 969) = experiment: BSK_SAg_CD69: BioMAP Diversity Plus: SAg Assay for CD69 Biomarker Activity (AID 2283089); conditions: primary human HUVEC with PBMC; actives raise or lower the signal;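 for AC50: cell surface CD69 protein quantified by ELISA with fluorescence detection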
# In short: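 Primary human vascular co-culture (umbilical vein endothelium with peripheral blood mononuclear cells) exposed to test chemical for 24 h. CD69 levels quantified by fluorescence ELISA; DMSO served as negative control for bidirectional fitting.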
# [2] = read-out: Monocyte Chemoattractant Protein-1 (MCP1), CCL2 (gene 6347); experiment: BSK_SAg_MCP1: BioMAP Diversity Plus: SAg Assay for Monocyte Chemoattractant Protein-1 (MCP1) Biomarker Activity (AID 2283090); conditions: primary human HUVEC with PBMC; actives raise or lower the signal
# In short: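 MCP-1 levels in the endothelial–PBMC SAg co-culture were quantified by ELISA at 24 h post-dosing; both increases and decreases versus DMSO scored. Cytotoxicity monitored by SRB total protein in parallel cultures.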
# [3] = read-out: E-selectin (Homo sapiens) (UniProt P16581); experiment: BSK_SAg_Eselectin: BioMAP Diversity Plus: SAg Assay for Eselectin Biomarker Activity (AID 2283091); conditions: primary human HUVEC with PBMC; actives raise or lower the signal
# In short: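 Human umbilical vein endothelial cells co-cultured with peripheral blood mononuclear cells, SAg system. E-selectin is measured by ELISA 24 h after dosing and fitted bidirectionally against DMSO. Cytotoxicity is checked by SRB staining of parallel cultures.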
# [4] = read-out: Monokine induced gamma interferon (MIG), CXCL9 (gene 4283); experiment: BSK_SAg_MIG: BioMAP Diversity Plus: SAg Assay for Monokine induced gamma interferon (MIG) Biomarker Activity (AID 2283092); conditions: primary human HUVEC with PBMC; actives raise or lower the signal
# In short: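 Endothelial cells and PBMC were co-cultured, exposed to test chemicals, and sampled 24 h later. MIG was measured by ELISA, and responses were fitted in both directions relative to DMSO.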
# [5] = BSK_SAg_PBMCCytotoxicity: PBMC Cytotoxicity Assessment in the BioMAP Diversity Plus: SAg Assay (AID 2283093); conditions: primary human HUVEC with PBMC;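 note: PBMC viability measured as Alamar Blue reduction fluorescence at 546/580 nm; fitted both ways against DMSO so a hit may be loss or gain of signal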;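 for AC50: PBMC superantigen activated with SEB plus TSST-1 one hour after compound addition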
# In short: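 HUVEC/PBMC co-culture; PBMC exposed to chemical 1 h before SEB and TSST-1 activation (20 ng/mL each), incubated 90 h, then Alamar Blue 6 h, fluorescence 546/580 nm. Bidirectional fit versus DMSO baseline.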
# [6] = read-out: Interleukin-8 (IL8), CXCL8 (gene 3576); experiment: BSK_SAg_IL8: BioMAP Diversity Plus: SAg Assay for Interleukin-8 (IL8) Biomarker Activity (AID 2283094); conditions: primary human HUVEC with PBMC; actives raise or lower the signal
# In short: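 In this co-culture of human umbilical vein endothelium with peripheral blood mononuclear cells, IL-8 is assayed by ELISA at 24 h. DMSO serves as baseline for bidirectional curve fitting.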
# [7] = BSK_SAg_Proliferation: Cell Proliferation Assessment in the BioMAP Diversity Plus: SAg Assay (AID 2283095); conditions: primary human HUVEC with PBMC;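 note: relative cell number as total protein by SRB absorbance in sub-confluent culture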
# In short: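 Readout is SRB-stained protein (560 nm) in a primary human HUVEC and PBMC co-culture; sub-confluent cultures are read at 96 h. Activity is fitted bidirectionally using DMSO as baseline.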
# [8] = BSK_SAg_SRB: Viability Assessment in the BioMAP Diversity Plus: SAg Assay (AID 2283096); conditions: primary human HUVEC with PBMC;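 note: cells read one day after compound addition; hits may be either gain or loss of signal compared with DMSO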
# In short: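 Human umbilical vein endothelial cells co-cultured with PBMC, read 24 h after compound dosing. Total protein measured by sulforhodamine B staining (0.1% SRB after 10% TCA fixation, absorbance 560 nm); bidirectional fit versus DMSO baseline.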
# [9] = target: human CYP2C9, CYP2C9 (gene 1559) (UniProt P11712); experiment: NVS_ADME_hCYP2C9: NovaScreen (NVS) CYP450-related Enzyme Activity (ADME) Assay for human CYP2C9 (AID 2283108; active = hit-call score of the fitted dose curve at least 0.9, where 1 is the maximum)
# Sequence of human CYP2C9, CYP2C9 (gene 1559) (P11712 whole entry, looked up): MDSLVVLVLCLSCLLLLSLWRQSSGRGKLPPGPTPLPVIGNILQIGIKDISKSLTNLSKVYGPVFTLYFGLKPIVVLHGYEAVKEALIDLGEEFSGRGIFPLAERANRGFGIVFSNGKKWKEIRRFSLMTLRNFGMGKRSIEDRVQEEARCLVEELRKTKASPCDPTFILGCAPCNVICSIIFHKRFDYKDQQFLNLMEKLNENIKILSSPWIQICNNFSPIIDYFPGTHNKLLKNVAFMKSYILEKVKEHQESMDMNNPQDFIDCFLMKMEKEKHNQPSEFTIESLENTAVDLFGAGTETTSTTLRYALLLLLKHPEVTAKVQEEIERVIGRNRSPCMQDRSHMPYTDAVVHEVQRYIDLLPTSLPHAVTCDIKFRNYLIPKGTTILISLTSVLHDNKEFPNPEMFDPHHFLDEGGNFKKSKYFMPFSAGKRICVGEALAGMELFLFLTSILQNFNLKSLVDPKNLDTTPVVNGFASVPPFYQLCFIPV
# In short: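 Recombinant human CYP2C9 expressed in SF9 cells, fluorogenic substrate, fluorescence read 0.75 h after dosing. Chemicals first run in duplicate at 10 uM, with actives followed in concentration series; loss of signal versus acetonitrile baseline.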
# [10] = target: human CYP2B6, CYP2B6 (gene 1555) (UniProt P20813); experiment: NVS_ADME_hCYP2B6: NovaScreen (NVS) CYP450-related Enzyme Activity (ADME) Assay for human CYP2B6 (AID 2283101; active = hit-call score of the fitted dose curve at least 0.9, where 1 is the maximum)
# Sequence of human CYP2B6, CYP2B6 (gene 1555) (P20813 whole entry, looked up): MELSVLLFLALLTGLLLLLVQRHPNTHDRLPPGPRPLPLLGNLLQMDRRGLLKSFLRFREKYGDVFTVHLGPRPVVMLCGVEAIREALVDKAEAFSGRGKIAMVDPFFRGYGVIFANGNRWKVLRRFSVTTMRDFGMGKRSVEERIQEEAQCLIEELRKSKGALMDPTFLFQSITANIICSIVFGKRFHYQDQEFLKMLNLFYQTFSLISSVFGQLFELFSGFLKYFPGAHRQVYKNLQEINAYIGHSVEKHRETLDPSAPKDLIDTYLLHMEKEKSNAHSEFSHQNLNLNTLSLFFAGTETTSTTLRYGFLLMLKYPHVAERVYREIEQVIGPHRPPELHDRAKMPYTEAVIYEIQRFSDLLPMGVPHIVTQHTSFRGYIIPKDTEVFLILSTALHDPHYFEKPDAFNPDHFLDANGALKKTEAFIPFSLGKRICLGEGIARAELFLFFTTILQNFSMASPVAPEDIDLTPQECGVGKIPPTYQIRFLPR
# In short: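 Cell-free recombinant enzyme assay with a fluorogenic substrate; fluorescence intensity read 1 hour after dosing. Loss of signal relative to acetonitrile negative control indicates inhibition. Primary screen run in duplicate at 10 uM, actives then tested in concentration series.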
# [11] = target: human CYP1A2, CYP1A2 (gene 1544) (UniProt P05177); experiment: NVS_ADME_hCYP1A2: NovaScreen (NVS) CYP450-related Enzyme Activity (ADME) Assay for human CYP1A2 (AID 2283102; active = hit-call score of the fitted dose curve at least 0.9, where 1 is the maximum;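 note: potency for inhibition since loss of fluorescence marks reduced CYP1A2 activity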)
# Sequence of human CYP1A2, CYP1A2 (gene 1544) (P05177 whole entry, looked up): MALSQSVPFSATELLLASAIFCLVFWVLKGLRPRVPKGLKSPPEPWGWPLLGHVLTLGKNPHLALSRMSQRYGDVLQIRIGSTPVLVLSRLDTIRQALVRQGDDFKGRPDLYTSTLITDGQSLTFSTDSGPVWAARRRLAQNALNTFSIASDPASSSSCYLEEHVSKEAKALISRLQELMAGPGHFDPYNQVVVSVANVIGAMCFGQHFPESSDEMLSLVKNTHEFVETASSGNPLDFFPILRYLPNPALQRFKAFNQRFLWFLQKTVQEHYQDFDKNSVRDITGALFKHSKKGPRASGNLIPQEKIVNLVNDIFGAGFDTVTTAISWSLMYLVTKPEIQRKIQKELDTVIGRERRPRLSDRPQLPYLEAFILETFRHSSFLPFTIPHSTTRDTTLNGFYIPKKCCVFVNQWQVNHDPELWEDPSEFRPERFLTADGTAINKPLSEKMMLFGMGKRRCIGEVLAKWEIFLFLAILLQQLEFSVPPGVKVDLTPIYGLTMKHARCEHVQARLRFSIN
# In short: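 Recombinant human CYP1A2 from insect cells, cell-free, fluorogenic substrate; read 0.5 h after dosing with loss of fluorescence signal indicating inhibition. Primary screen in duplicate at 10 uM, acetonitrile as negative control.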
# [12] = target: Cytochrome P450 2C19 (Homo sapiens) (UniProt P33261); experiment: NVS_ADME_hCYP2C19: NovaScreen (NVS) CYP450-related Enzyme Activity (ADME) Assay for human CYP2C19 (AID 2283113; active = hit-call score of the fitted dose curve at least 0.9, where 1 is the maximum;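 note: potency for inhibition seen as loss of fluorescent signal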)
# In short: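 Cell-free recombinant human CYP2C19 from insect cells, fluorescent substrate; activity read by fluorescence intensity 1 h after dosing. Primary screen in duplicate at 10 uM; actives retested in concentration series. Signal loss versus acetonitrile negative control.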
# [13] = target: Cytochrome P450 3A4 (Homo sapiens) (UniProt P08684); experiment: NVS_ADME_hCYP3A4: NovaScreen (NVS) CYP450-related Enzyme Activity (ADME) Assay for human CYP3A4 (AID 2283110; active = hit-call score of the fitted dose curve at least 0.9, where 1 is the maximum)
# Sequence of Cytochrome P450 3A4 (Homo sapiens) (P08684 whole entry, looked up): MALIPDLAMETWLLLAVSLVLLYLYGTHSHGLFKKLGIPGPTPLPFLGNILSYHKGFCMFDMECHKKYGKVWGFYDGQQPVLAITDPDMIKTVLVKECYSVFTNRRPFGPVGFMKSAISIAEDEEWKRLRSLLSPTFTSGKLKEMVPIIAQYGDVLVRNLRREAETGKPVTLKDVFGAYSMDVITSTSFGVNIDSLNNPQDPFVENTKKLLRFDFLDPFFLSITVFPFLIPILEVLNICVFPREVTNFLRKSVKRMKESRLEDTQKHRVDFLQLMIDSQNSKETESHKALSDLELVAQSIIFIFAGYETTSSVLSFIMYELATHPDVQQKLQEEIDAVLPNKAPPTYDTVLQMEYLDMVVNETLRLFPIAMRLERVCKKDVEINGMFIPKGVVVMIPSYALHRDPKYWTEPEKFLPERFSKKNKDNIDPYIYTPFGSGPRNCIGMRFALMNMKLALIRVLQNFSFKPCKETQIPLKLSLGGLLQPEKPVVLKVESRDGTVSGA
# In short: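 Cell-free recombinant enzyme expressed in insect cells; fluorescent substrate turnover read after 0.33 h, acetonitrile as negative control. Primary screen in duplicate at 10 uM, actives then tested in concentration series.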
# Sequence of E-selectin (Homo sapiens) (P16581 whole entry, looked up): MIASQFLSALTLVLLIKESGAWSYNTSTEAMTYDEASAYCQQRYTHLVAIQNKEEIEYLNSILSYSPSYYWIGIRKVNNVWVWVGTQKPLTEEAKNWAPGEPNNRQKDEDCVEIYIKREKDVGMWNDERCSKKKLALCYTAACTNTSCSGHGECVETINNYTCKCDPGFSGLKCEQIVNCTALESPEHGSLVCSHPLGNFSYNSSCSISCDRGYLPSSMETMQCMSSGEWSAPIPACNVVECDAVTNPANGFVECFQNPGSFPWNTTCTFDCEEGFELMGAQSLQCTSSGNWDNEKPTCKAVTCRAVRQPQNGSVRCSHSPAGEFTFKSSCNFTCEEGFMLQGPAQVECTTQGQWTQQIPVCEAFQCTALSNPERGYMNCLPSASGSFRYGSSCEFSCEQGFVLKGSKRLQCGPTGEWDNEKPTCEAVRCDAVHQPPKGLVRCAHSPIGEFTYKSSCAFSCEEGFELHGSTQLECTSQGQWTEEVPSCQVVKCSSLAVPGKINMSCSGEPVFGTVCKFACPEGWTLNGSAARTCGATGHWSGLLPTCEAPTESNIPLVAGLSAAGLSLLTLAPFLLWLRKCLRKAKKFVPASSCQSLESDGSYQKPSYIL
compound,measurement,setting,value
CCOc1cccc(-n2cc(C(=O)N3CCN(c4cc(C(=O)O)c5ccccc5c4)CC3)nc2-c2ccc(C)cc2)c1,AC50,[1],14.2 µM (active)
same,AC50,"CD38, CD38 (gene 952)",28.2 µM (active)
same,AC50,"CD40, CD40 (gene 958)",13.6 µM (active)
same,AC50,"CD69, CD69 (gene 969)",21.7 µM (active)
same,AC50,[2],28.3 µM (active)
same,AC50,[3],19.2 µM (active)
same,AC50,[4],35.4 µM (active)
same,AC50,[5],26.9 µM (active)
same,AC50,[6],11.4 µM (active)
same,AC50,[7],24.6 µM (active)
same,AC50,[8],14.1 µM (active)
CC(=O)c1ccc2c(c1)[C@H](NC(=O)c1ccc(F)cc1)[C@@H](O)C(C)(C)O2,outcome,[1],inactive
same,outcome,"CD38, CD38 (gene 952)",inactive
same,outcome,"CD40, CD40 (gene 958)",inactive
same,outcome,"CD69, CD69 (gene 969)",inactive
same,outcome,[2],inactive
same,outcome,[3],inactive
same,outcome,[4],inactive
same,outcome,[5],inactive
same,outcome,[6],inactive
same,AC50,[7],4.31 µM (active)
COc1ccc(/C=C/S(=O)(=O)NC(=O)c2ccc(C)cc2Cl)cc1,outcome,[1],inactive
same,outcome,"CD38, CD38 (gene 952)",inactive
same,AC50,"CD40, CD40 (gene 958)",4.18 µM (active)
same,outcome,"CD69, CD69 (gene 969)",inactive
same,outcome,[2],inactive
same,outcome,[3],inactive
same,outcome,[4],inactive
same,outcome,[5],inactive
same,outcome,[6],inactive
same,AC50,[7],6.54 µM (active)
same,AC50,[9],12.7 µM (active)
CC(C)(O)c1coc(S(=O)(=O)NC(=O)Nc2c3c(cc4c2CCC4)CCC3)c1,outcome,[1],inactive
same,outcome,"CD38, CD38 (gene 952)",inactive
same,outcome,"CD40, CD40 (gene 958)",inactive
same,outcome,"CD69, CD69 (gene 969)",inactive
same,outcome,[2],inactive
same,outcome,[3],inactive
same,outcome,[4],inactive
same,outcome,[5],inactive
same,outcome,[6],inactive
same,outcome,[7],inactive
same,AC50,[10],6.39 µM (active)
same,AC50,[11],16 µM (active)
same,AC50,[9],13.4 µM (active)
same,AC50,[12],10 µM (active)
O=C1OC(=O)C2C3C=CC(C3)C12 (stereo not given),outcome,"CD38, CD38 (gene 952)",inactive
same,outcome,"CD40, CD40 (gene 958)",inactive
same,outcome,"CD69, CD69 (gene 969)",inactive
same,outcome,[2],inactive
same,outcome,[3],inactive
same,outcome,[4],inactive
same,outcome,[5],inactive
same,outcome,[6],inactive
same,outcome,[7],inactive
CC(C)=CCC/C(C)=C\CO,outcome,"CD38, CD38 (gene 952)",inactive
same,outcome,"CD40, CD40 (gene 958)",inactive
same,outcome,"CD69, CD69 (gene 969)",inactive
same,outcome,[2],inactive
same,outcome,[3],inactive
same,outcome,[4],inactive
same,outcome,[5],inactive
same,outcome,[6],inactive
same,outcome,[7],inactive
O=C1CCC(N2C(=O)c3ccccc3C2=O)C(=O)N1 (stereo not given),outcome,"CD38, CD38 (gene 952)",inactive
same,outcome,"CD40, CD40 (gene 958)",inactive
same,outcome,"CD69, CD69 (gene 969)",inactive
same,outcome,[2],inactive
same,outcome,[3],inactive
same,outcome,[4],inactive
same,outcome,[5],inactive
same,outcome,[6],inactive
same,outcome,[7],inactive
same,outcome,[8],inactive
CNS(=O)(=O)c1cc(C(=O)N2CCC(CCN3C4CCC3CC(n3c(C)nc5ccccc53)C4)(c3cccc(F)c3)CC2)c(Cl)cc1F (stereo not given),AC50,[1],5.99 µM (active)
same,AC50,"CD38, CD38 (gene 952)",28.9 µM (active)
same,AC50,"CD40, CD40 (gene 958)",23.2 µM (active)
same,AC50,"CD69, CD69 (gene 969)",20 µM (active)
same,AC50,[2],27.5 µM (active)
same,outcome,[3],inactive
same,outcome,[4],inactive
same,AC50,[5],12.6 µM (active)
same,AC50,[6],20 µM (active)
same,AC50,[7],10.4 µM (active)
same,AC50,[8],16.7 µM (active)
same,AC50,[9],6.52 µM (active)
same,AC50,[13],4.08 µM (active)
same,AC50,[12],6.01 µM (active)
CCN(C(=O)c1cc(C)cc(OC[C@H](C)Nc2ccncc2)c1)C(C)C,outcome,[1],inactive
same,outcome,"CD38, CD38 (gene 952)",inactive
same,outcome,"CD40, CD40 (gene 958)",inactive
same,outcome,"CD69, CD69 (gene 969)",inactive
same,outcome,[2],inactive
same,outcome,[3],inactive
same,outcome,[4],inactive
same,outcome,[5],inactive
same,outcome,[6],inactive
same,outcome,[7],inactive
same,AC50,[9],4.5 µM (active)
same,AC50,[13],2.87 µM (active)
